# Source: the supplement of paper PMC8728848
# The full list was thinned out, with the strongest signals kept by preference.
# B1: Blon2355mut (Bifidobacterium longum) (protein)
# chain: MVQEPTLEWHVIPEPTNVEPLVGTCSLPLSGTVVEQRGADDAEAVFARQLVDDIKRVCGGRWQVASGEVQREVTLRTSPSLDDWSYVLEVSPDGVVITGSGFEGVRDGVQTLRQIIRQIGLTIPCMVIRDRPAFSTRGYYLDVTRGRVPSMAWLKSWVDRLCFYKYNQFQLYIEHTFQFNGLSEVWRGADPLTSSDILELDSYCAARGIELVPSVSTFGHHYTALRTRQLRDLGEFPEDADRPFSLIERMTHHTLNITDERSYEFSTSLIDELMPLFRSRKFNICANETFDLGKGRSKQESAKRGVGAMYADFVERLCRHVDDRGHDVMVWADVALEHPEIIDTLPKNITWLNWQYEPNVDDGTTAALADAGATQMVCPAVWCWNALIPRIDDAWNNITRMARHGRAHDVSGMLVTDWGDFGHVNDPRMSVPGMIFGAQQSWNPDAELSEVDMLSRISTIEYGDHTGSVVGALRGASAKGGFSWSDLVTYLELDDGRGGCNTEIVRVMGCLEAYRNDLPQSGQARLADARVSMLRTLRDSILAGRELNGKLDDAAKDITQLLRVAGDPSSAAVWSLAIDGQRLLNRVGLALLAAHGVVRQDEAGIDAAKLADELECWTEQYSRLWHEVSRQSELARIQHVVWRAADVLRSI
# Assays:
# Experiment in all cases: glycan array binding signal (z-score within array); higher = stronger binding
# Settings in all cases: glycan notation: IUPAC condensed, linker removed
# [1] = molecular target: GlcNAc(b1-2)Man(a1-3)[GlcNAc(b1-2)Man(a1-6)]Man(b1-4)GlcNAc(b1-4)GlcNAc
# Procedure, shortened: (§1)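 Glycan array data came from 3228 arrays in the Consortium for Functional Glycomics database, and only arrays with an available protein sequence were kept. Glycan names were put into IUPAC-condensed notation, and columns mapping to the same glycan were averaged. The binding signal is a within-array Z-score, averaged across arrays of one protein sequence run at different concentrations or buffers and across linkers. A negative Z-score can be read as non-binding.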
# [2] = molecular target: GlcNAc(b1-3)Gal(b1-4)GlcNAc(b1-3)Gal(b1-4)GlcNAc(b1-3)Gal(b1-4)GlcNAc(b1-3)Gal(b1-4)GlcNAc(b1-2)Man(a1-3)[GlcNAc(b1-3)Gal(b1-4)GlcNAc(b1-3)Gal(b1-4)GlcNAc(b1-3)Gal(b1-4)GlcNAc(b1-3)Gal(b1-4)GlcNAc(b1-2)Man(a1-6)]Man(b1-4)GlcNAc(b1-4)[Fuc(a1-6)]GlcNAc
# Procedure, shortened: as §1
# [3] = molecular target: GlcNAc(b1-3)Gal(b1-4)GlcNAc(b1-3)[GlcNAc(b1-3)Gal(b1-4)GlcNAc(b1-3)]GalNAc
# Procedure, shortened: as §1
# [4] = molecular target: GlcNAc(b1-3)[GlcNAc(b1-6)]GalNAc
# Procedure, shortened: as §1
# [5] = molecular target: Neu5Ac(a2-3)Gal(b1-3)[Fuc(a1-4)]GlcNAc(b1-3)Gal(b1-3)[Fuc(a1-4)]GlcNAc
# Procedure, shortened: as §1
# [6] = molecular target: Neu5Ac(a2-3)Gal(b1-3)[Neu5Ac(a2-6)]GlcNAc(b1-3)[Fuc(a1-3)[Gal(b1-4)]GlcNAc(b1-6)]Gal(b1-4)Glc
# Procedure, shortened: as §1
# Neu5Ac(a2-3)Gal(b1-4)Glc = molecular target: Neu5Ac(a2-3)Gal(b1-4)Glc
# Procedure, shortened: as §1
# [7] = molecular target: Neu5Ac(a2-3)Gal(b1-4)[Fuc(a1-3)]GlcNAc(b1-2)Man
# Procedure, shortened: as §1
# [8] = molecular target: Neu5Ac(a2-3)Gal(b1-4)[Fuc(a1-3)]GlcNAc(b1-6)[Neu5Ac(a2-3)Gal(b1-3)]GalNAc
# Procedure, shortened: as §1
# [9] = molecular target: Neu5Ac(a2-6)Gal(b1-4)GlcNAc(b1-2)Man(a1-3)[Gal(b1-4)GlcNAc(b1-2)Man(a1-6)]Man(b1-4)GlcNAc(b1-4)GlcNAc
# Procedure, shortened: as §1
# [10] = molecular target: Neu5Ac(a2-6)GalNAc(b1-4)GlcNAc6S
# Procedure, shortened: as §1
# [11] = molecular target: Neu5Ac9Ac(a2-6)Gal(b1-4)GlcNAc
# Procedure, shortened: as §1
binder,measurement,setting,value
B1,glycan array binding signal (z-score),[1],-0.111
same,glycan array binding signal (z-score),[2],1.1
same,glycan array binding signal (z-score),[3],3.84
same,glycan array binding signal (z-score),[4],-0.847
same,glycan array binding signal (z-score),[5],-0.494
same,glycan array binding signal (z-score),[6],4.03
same,glycan array binding signal (z-score),Neu5Ac(a2-3)Gal(b1-4)Glc,3.29
same,glycan array binding signal (z-score),[7],1.4
same,glycan array binding signal (z-score),[8],1.6
same,glycan array binding signal (z-score),[9],-0.73
same,glycan array binding signal (z-score),[10],-0.126
same,glycan array binding signal (z-score),[11],3.4
